40 compounds from ChEMBL document CHEMBL1157539, “Thousands of chemical starting points for antimalarial lead identification” (Nature, 2010) can be followed below.

The assay concerns HepG2. As to the kind of experiment: GSK_TCMDC: Percent inhibition of human HepG2 cell line. Test compounds present at 10uM. It is filed as functional.
On to `CCOC(=O)CNC(=O)N1CCN(C(=O)NCC(=O)OCC)CC1`, for which the Inhibition (commonly the drop in the measured response relative to a control, in per cent) is 0%.
As for `Cc1[nH]c(C)c(C(F)(F)F)c(=O)c1-c1ccc(Oc2ccc(OC(F)(F)F)cc2)cc1`, the figure is 0%; as for `COc1cccc(Nc2nc(NCCO)c3ccccc3n2)c1.Cl`, 1%.
`COc1ccc(Cn2c(Nc3cccc(C(F)(F)F)c3)nc3cc(C(=O)NCCCN(C)C)ccc32)cc1Cl` registered an Inhibition of 15%.
As for `O=C(N[C@@H](CC1CCCCC1)C(=O)NC1CCCc2ccccc21)c1ccc(O)c(-c2cccc(C(F)(F)F)c2)c1` (stereo not given in full), the figure is 0%; as for `CN(C)CCOc1cc(NC(=O)Nc2ccc(-c3ccccc3)cc2Cl)ccc1I`, 25%; as for `OC(CNc1ccnc(Nc2ccccc2)n1)c1ccc(C(F)(F)F)cc1` (stereo not given), 3%.
Under `O=C(Nc1ccc(Cn2ncc(N3CCCNCC3)c(Cl)c2=O)cc1)Nc1ccc(SC(F)(F)F)cc1.O=C(O)C(F)(F)F` stands 9%.
As for `COc1cccc(-c2cc(C(F)(F)F)n3ncc(C(=O)Nc4cc(Cl)ccc4O)c3n2)c1`, the figure is 0%; as for `Cl.Oc1ccc(-c2ccccc2)cc1CNC1CCCCC1`, 24%.
On to `Cc1[nH]n(-c2cccc(C(F)(F)F)c2)c(=O)c1-c1ccc(Cl)cc1`, for which the Inhibition stood at 7%.
Under `NC1CCCN(Cc2ccc(-c3cccc(-c4nc5ccccc5[nH]4)c3)cc2)C1.O=C(O)C(F)(F)F` (stereo not given) stands 26%.
As for `CCOC(=O)c1ccc(NC(=O)Nc2ccc(-c3ccc(-c4nc5cccc(C)c5[nH]4)s3)cc2)cc1`, the figure is 60%.
For the compound `COc1ccc2cc(CNCCCCCCNCc3ccc4cc(OC)ccc4c3)ccc2c1.CS(=O)(=O)O`, the Inhibition worked out at 100%.
Under `CCOC(=O)c1cc(C(=O)NCCCCN2CCC(c3ccc(CC)cc3OCC)CC2)ccc1-c1ccc(C(F)(F)F)cc1` stands 74%; under `CN1CCCC1CCNc1ncc2c(-c3ccc(NC(=O)Nc4cc(C(F)(F)F)ccc4F)c(F)c3)nn(C)c2n1.O=C(O)C(F)(F)F` (stereo not given), 100%.
The compound `COc1cc2c(cc1OC)CN(CCc1ccc(NC(=O)c3cc4cc(Cl)ccc4[nH]3)cc1)CC2` returned an Inhibition of 3%.
As for `c1ccc(Oc2ccc(Nc3ccnc4cc(-c5cccc(CN6CCOCC6)c5)ccc34)cc2)cc1`, the figure is 14%; as for `COc1ccc(COc2c(OC)cc(Cc3cnc(N)nc3N)cc2OC)cc1`, 5%; as for `O=C(O)C(F)(F)F.c1cc(CNCC2CCCO2)cc(-c2cccc(-c3nc4ccccc4[nH]3)c2)c1` (stereo not given), 15%.
As for `Cc1ccc(-c2cc(C(=O)Nc3ccc(S(=O)(=O)N4CCCCC4)cc3)[nH]n2)c(O)c1`, the figure is 6%; as for `NCc1ccc(CNCc2ccc(-c3ccc(-c4nc5cc(F)ccc5[nH]4)cc3)cc2)cc1.O=C(O)C(F)(F)F`, 12%.
Under `Cl.O=c1cc(NCCCNCc2cc3ccccc3s2)[nH]c2ccccc12` stands 3%; under `CCc1n[nH]c(C(=O)Nc2cccc(N3CCCC3)c2)c1C`, 15%; under `O=C(/C=C/c1ccc(Cl)c(Cl)c1)NCCCCCCN1CCCN(C(=O)Nc2cc(Cl)cc(Cl)c2)CC1`, 26%.
`C=CCC1OC(=O)c2cc(OC)cc(OC)c21` (stereo not given): the Inhibition is given as 100%.
Compound `COc1cc2nc(N3CCC(CNC(=O)c4ccc(-c5ccc(C(F)(F)F)cc5)cc4)CC3)nc(N)c2cc1OC` displayed an Inhibition of 94%.
Under `CN(C)Cc1cccc(-c2cnc(N)c(-c3nc4cc(S(C)(=O)=O)ccc4[nH]3)c2)c1.O=C(O)C(F)(F)F` stands 27%; under `COc1ccc(CNCc2ccccc2)cc1-c1ccc(OC)c(S(=O)(=O)NCCN2CCCC2)c1.O=C(O)C(F)(F)F`, 14%; under `CCOc1c(CCNCCCCNCCc2ccc3ccccc3c2OCC)ccc2ccccc12.CS(=O)(=O)O`, 100%.
Under `NCc1ccc(-c2ccccc2CNC2CCN(Cc3ccccc3)CC2)cc1.O=C(O)C(F)(F)F` stands 20%; under `O=C(Nc1ccc(Cl)cc1F)N[C@H]1CCN(CCCCCNC(=O)C2CC2c2ccc(Cl)c(Cl)c2)C1` (stereo not given in full), 29%.
Under `O=C(Nc1ccc(C(F)(F)F)cc1)c1cccc(S(=O)(=O)NC2CCN(CC3CCCCC3)CC2)c1.O=C(O)C(F)(F)F` stands 18%; under `CC(=O)Nc1ccc(C(=O)Nc2ccc(-c3cccc(-c4nc5ccccc5[nH]4)c3)cc2)cn1`, 34%; under `CN(C)CCOc1ccc(/C(=C(/CCCn2ccnc2)c2ccccc2)c2ccc(O)cc2)cc1`, 13%.
`CC(C)(C)N1CCC(N(Cc2ccc(-c3ccc(C(F)(F)F)cc3)cc2)C(=O)Cn2c(CCc3cccc(F)c3F)cc(=O)c3cccnc32)CC1.O=C(O)C(O)C(O)C(=O)O` gave an Inhibition of 100%.
The compound `Br.CC(C)c1ccc(OCCCON2C(=N)N=C(N)NC2(C)C)cc1` had an Inhibition of 69%.
As for `Nc1nc(N)c2c(ccc3c2ccn3Cc2ccc(-c3ccccc3)cc2)n1`, the figure is 100%; as for `Nc1ncnc2nc(-c3ccc(F)cc3)cc(-c3ccc(NC(=O)c4ccccc4)cc3)c12`, 0%; as for `COc1ccc2c(=O)c(I)c(C)[nH]c2c1`, 27%.
